Only some compounds are listed: those with a hit (about 3.2% of all), similar ones and a draw of the others.
p53 reactivator: mutant p53 re-activation in reporter cells. actives 0.063% (n = 320,000). Potency, µM (highest dose often 92.2 µM), for the others: at the highest dose activity change, positive = activation, most hits filed as activators. H1299 p53-A138V BP100-luciferase reporter, luminescence, 24 h; further: potency means the concentration at half of the fitted maximal effect; % of control where 0% means no effect; nearly all actives have a fitted effect of over 45% in size
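H1299 (p53-null), stable ts p53-A138V + BP100-Luc; 1000 cells/well, Opti-MEM/10% FBS; cpd 4 pt, 1:5; 24 h, 37 deg C, 5% CO2; detection reagent 10 min RT; luminescence.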
Nrf2 activator: activates Nrf2 signaling. AREc32 ARE-luciferase reporter (MCF7-derived line), luminescence, 24 h. Potency, µM (highest dose often 46.1 µM), for the others: top-dose activation, actives largely listed as activators. actives 0.31% (n = 410,000). AID 624171; further: potency means the concentration at half of the fitted maximal effect; % of control where 0% means no effect; nearly all actives have a fitted effect of over 65% in size
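Nrf2 activation is followed as ARE-luciferase induction in the AREc32 line after one day of compound treatment; luminescence is read with Steady-Glo.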
A549 tox: kills or reduces viability of A549 cells in Nrf2 counter-screen; A549 ARE-Fluc cells, CellTiter-Fluor viability, 18-24 h; Potency, µM (top dose mostly 46 µM), for the others: top-dose activity change, negative = cytotoxicity, hits mostly inhibitors; AID 504648; actives 0.16% (n = 390,000); further: potency means the concentration at half of the fitted maximal effect; on the % scale 0 is the no-effect control and ±100 the full control effect
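A549 ARE_Fluc cells in 5% FBS OPTI-MEM were exposed to compounds in concentration-response for 18-24 h at 37 deg C. Viability was read by CellTiter-Fluor fluorescence (Ex 405/Em 525) after 30 min, before the luciferase read.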
BRCA1 expr up: BRCA1 expression activation; Potency, µM (series often up to 46.1 µM), for inactives: top-dose activation, most hits filed as activators; actives 1.1% (n = 380,000); AID 624202; MCF7-BRCA1-FFLuc reporter, luminescence, 48 h; response scale: scaled: vehicle 0%, 10 µM genistein 100%; further: potency means the concentration at half of the fitted maximal effect; nearly all actives have a fitted effect of over 80% in size
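First, MCF7-BRCA1-FFLuc cells (2000/well) attach for 2 h; next, compounds are pin-added and incubated 48 h at 37 °C; finally, luciferase reagent is added and luminescence read after 15 min.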
IL-2 act: activates IL-2 in a cell-based reporter assay. IL-2 activation reporter assay, cell-based qHTS; stimulated with anti-CD3/CD4/CD28 beads; in transgenic mouse T cells. activation, % (series mostly up to about 46 µM). actives 0.065% (n = 360,000). AID 652025; in the data active means activation above about 50%; inconclusive means mostly about 30% to 49%; further: 0% is about no effect
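First, unstimulated transgenic mouse T cells were exposed to compound for 60 min. Next, anti-CD3/anti-CD4-coated beads with anti-CD28 were added. Finally, after 18 h at 37 degrees C, EGFP and DsRed were imaged.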
Nrf2 inh: blocks Nrf2 signaling; A549 ARE-Fluc reporter, luciferase luminescence, 18-24 h; Potency, µM (doses to about 46 µM), without a hit: at the top dose activity change, negative = inhibition, hits mostly inhibitors; actives 2.1% (n = 360,000); AID 504444; further: potency means the concentration at half of the fitted maximal effect; on the % scale 0 is the no-effect control and ±100 the full control effect; nearly all actives have a fitted effect of over 60% in size
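Concentration-response testing used A549 ARE_Fluc cells at 5000 cells/well. Following an 18-24 h compound incubation, viability was read by fluorescence (Ex 405/Em 525) and luciferase output by luminescence.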
Starred values were filed as active, the others as inactive; ? = inconclusive; nt = no result shown; [ ] = dose if it differs, or a comment. Unless noted, the call rests on the fitted dose curve; in most records, active means well fitted curve in the direction sought with a large enough effect; inconclusive means small, poorly fitted or top-dose-only effect, or another doubt; inactive means no such curve, though single readings can be large; an effect the other way counts as inactive or inconclusive.

SMILES | p53 reactivator | Nrf2 activator | A549 tox | BRCA1 expr up | IL-2 act | Nrf2 inh
Cc1nc(NC(=O)CCl)sc1C(=O)N(C)C | -12.3% | 12.6µM* | -3.9% | -37.0% | -2.2 | -20.9%
CC1Cc2ccccc2N1C(=O)c1ccc(Br)o1 (stereo unspecified) | nt | 1.1% | -1.6% | ? | 1.0 | ?
C/C(=N\O)c1ccc2c3c([nH]c2c1)CCCC3 | ? | 5.9% | -16.2% | 10µM* | 0.2 | -1.1%
O=C(CCNc1cccc(C(F)(F)F)c1)c1ccco1 | 12.5% | 15.8µM* | -6.3% | -17.9% | -2.2 | 22.5%
O=S1(=O)N=C(Oc2ccc(C(F)(F)F)cc2)c2ccccc21 | nt | nt | 1.0% | nt | nt | 7.2%
COc1ccc(C(CC(=O)Nc2cc(Cl)c(OC)cc2OC)N2Cc3ccccc3C2=O)cc1 (stereo unspecified) | nt | 2.3% | -8.4% | nt | nt | -9.5%
Cc1cccc(-c2nc(-c3ccncc3)no2)c1 | ? | 12.6µM* | 2.1% | 112.5% | 2.0 | ?
CC(=O)NC(c1ccc(C)cc1)c1cc([N+](=O)[O-])c2cccnc2c1O (stereo unspecified) | 8.7% | -0.1% | ? | -106.0% | 0.6 | 11.6µM*
O=C(c1ccc(Cn2c(=O)[nH]c3ccccc3c2=O)cc1)N1CCN(c2ccc(F)cc2)CC1 | -16.3% | -0.4% | -7.6% | -48.8% | -1.2 | 10.3µM*
CCOC(=O)c1ccc(NS(=O)(=O)c2ccc3c(c2)CCN3C(=O)CC)cc1 | nt | -0.9% | 1.2% | -19.7% | nt | 25.9µM*
O=c1cc(-c2ccccc2Cl)oc2ccc([N+](=O)[O-])c(O)c12 | 1.2% | 0.3% | ? | 1.2% | -0.5 | ?
CCOC(=O)CN(Cc1ccccc1)C(C(=O)NC1CCCCC1)c1ccc(C)cc1 (stereo unspecified) | nt | -0.7% | 3.0% | nt | nt | -20.5%[9.27 µM]
CN(C)c1ccc(C=Cc2ccnc3c(O)cccc23)cc1 | nt | 20.5% | nt | -64.3% | 148.1* | nt
O=C(Nc1ccccn1)c1ccc(Cl)c([N+](=O)[O-])c1 | 19.4% | 10µM* | -10.7% | -17.5% | 0.1 | ?
CCc1ccccc1NS(=O)(=O)c1cc(Br)cc2c1N(C(=O)C1CC1)CC2 | nt | -0.3% | -0.8% | -47.9% | nt | -18.2%[9.27 µM]
O=[N+]([O-])c1ccc([S+](=O)([O-])N2CCN([S+](=O)([O-])c3ccc4c(c3)OCCO4)CC2)c([N+](=O)[O-])c1 | nt | nt | -0.8% | nt | nt | -17.8%
COc1cccc(CNC(=O)c2ccc(-c3nc(CSc4ccccc4)c(C)o3)cc2)c1 | nt | 0.8% | -0.1% | nt | nt | -18.2%
CCOc1ccccc1NC(=O)CN1C=NS(=O)(=O)c2ccccc21 | nt | 0.3% | 2.2% | nt | nt | nt
O=c1oc2ccc(Cl)cc2nc1/C=C(\O)c1cccs1 | ? | ? | 1.5% | ? | 2.6 | ?
CCOc1ccc(C(=O)COC(=O)c2cc([N+](=O)[O-])ccc2N2CCOCC2)cc1 | 2.2% | -0.2% | -6.3% | -24.5% | -3.3 | 17.5%
Cc1ccnc(SCC(=O)c2cccs2)n1 | 14.3% | 4.0% | -1.3% | 2.51µM* | 2.3 | ?
O=C(CNc1cccc(S(=O)(=O)N2CCCC2)c1)Nc1ccc(F)c(F)c1 | -4.3% | 0.7% | -28.1% | -43.5% | -5.5 | 25.9µM*
CC1CCCN(C(=O)CSc2cnc3ccccc3n2)C1 (stereo unspecified) | 28.9% | 3.9% | -4.9% | 11.2µM* | 1.9 | ?
O=C(c1ccc(S(=O)(=O)Cc2cc(F)ccc2F)c([N+](=O)[O-])c1)N1CCOCC1 | nt | 12.6µM* | nt | -51.4% | -1.5 | nt
COc1ccc(/C=N/Nc2ncccc2[N+](=O)[O-])c(OC)c1 | ? | -0.3% | 0.6% | 14.1µM* | -3.5 | ?
SMILES | p53 reactivator | Nrf2 activator | A549 tox | BRCA1 expr up | IL-2 act | Nrf2 inh
O=[N+]([O-])c1ccc(N2CCN(C(=S)Nc3ccc(F)cc3F)CC2)cc1 | -1.3% | 3.4% | ? | 18.0% | 1.1 | 23.1µM*
CC1=Nn2c(nc3sc4c(c3c2=O)CCCC4)SC1 | 18.2% | 0.4% | -9.0% | 7.08µM* | -0.1 | ?
CN(c1ccccc1)S(=O)(=O)c1cccc(NC(=O)Cc2n[nH]c(=O)c3ccccc23)c1 | -6.0% | -0.4% | -8.6% | -29.4% | 2.8 | 16.4µM*
CCCOC(=O)c1c(NC(=O)c2cc3ccccc3c(=O)o2)sc2c1CCC(C)C2 (stereo unspecified) | nt | 4.7% | -3.1% | nt | nt | 5.5%
CCOC(=O)C1CCN(C(=O)c2ccc(OCC(=O)Nc3cccc(C(F)(F)F)c3)cc2)CC1 | -11.3% | -0.5% | -1.9% | 5.2% | -4.9 | -1.5%
CCc1ccccc1NNC(=O)c1sccc1Cl | nt | nt | 2.8% | 0.0% | nt | 2.3%
CCc1nc2ccc(C(=O)NCCc3ccc(OC)c(OC)c3)cc2nc1CC | -4.2% | -0.1% | 0.6% | -28.0% | -2.7 | -12.8%
Cc1ccc(NC(=O)CNc2cccc(S(=O)(=O)N3CCOCC3)c2)cc1F | -2.8% | 0.1% | -4.9% | -30.1% | -1.0 | ?
COC(=O)C1=CN(c2ccc(OC)cc2OC)C(N)=C(C#N)C1c1ccccc1F (stereo unspecified) | nt | nt | nt | nt | 1.8 | nt
C=C(C)CSc1nncn1/N=C/c1ccc(OC)cc1 | ? | -0.9% | -2.1% | 7.94µM* | 4.4 | ?
O=C(C1=C[C@H](c2ccc(C(F)(F)F)cc2)C[C@H](OCc2ccc(CO)cc2)O1)N1CCN(Cc2ccc3c(c2)OCO3)CC1 | 0.4% | 4.7% | ? | -63.8% | -0.6 | ?
COc1ccc(N2CCN(C(=O)CCn3cnc4onc(-c5ccc(F)cc5)c4c3=O)CC2)cc1 | nt | 0.2% | -4.0% | nt | nt | ?
Cc1cc(-c2ccccc2)nc(N/N=C/c2ccc(O)cc2)n1 | 7.3% | 8.91µM* | -8.1% | 16.5% | -0.1 | -27.8%
CCOc1ccc(C(=O)Nc2cc(-c3nc4ccccc4o3)ccc2C)cc1Cl | nt | 0.5% | -1.0% | nt | nt | -2.9%
Cc1ccc(Cn2c(NCCc3ccccc3)nc3c2c(=O)n(C)c(=O)n3C)cc1 | 3.0% | -0.5% | -4.8% | -96.1% | -1.5 | 14.6µM*
C=Cc1ccc(Cn2c(C(=O)O)c(CNCc3ccccc3)c3ccc(C)cc32)cc1 | nt | -2.0% | 16.4µM* | -50.0% | nt | ?
Cc1cccc(C(=O)NCC(=O)OC(C(=O)Nc2cc(C(F)(F)F)ccc2Cl)c2ccccc2)c1 (stereo unspecified) | nt | nt | -1.5% | nt | nt | 8.1%
O=C(Nc1ccccn1)c1ccc(Br)s1 | nt | 15.8µM* | -6.3% | ? | -0.6 | ?
CCOC(=O)c1ccc(N2C(=O)c3n[nH]c(-c4ccco4)c3C2c2ccccc2OC)cc1 (stereo unspecified) | nt | -3.1% | -21.0% | -78.2% | nt | 25.9µM*

Screening data from PubChem BioAssay.
